Assay results reported in PubChem BioAssay (NCATS).
Results filed as inconclusive are left out. A number with no mark means an inactive call. Activity calls are given as the source filed them. Calls come from the whole dose curve; as a rule, active = well fitted inhibition curve with a large enough effect; inconclusive = small, poorly fitted or top-dose-only effect; inactive = flat fitted curve, though single readings scatter.
Potency is the fitted concentration of half-maximal effect.

The compounds below were run on TAB109 (assay: qHTS profiling for inhibitors of Plasmodium falciparum proliferation (AID 504749; note: nearly all actives have a fitted effect of over 60% in size;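 for activity, negative = inhibition: 0% = DMSO vehicle and full inhibition = artemisinin control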)). Details: P. falciparum in erythrocytes, SYBR Green DNA, 72 h; series mostly up to 28.7 µM; activity, negative = inhibition: at the top concentration.
Procedure, shortened: (§1)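 In a 72 h erythrocytic culture (37 C, humidified, 5% CO2) at 2.5% hematocrit and 0.3% starting parasitemia, compounds were tested; SYBR Green I in detergent lysis buffer stained parasite DNA overnight.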
With Nc1c2c(nc3ccccc13)CCCC2 the Potency was 8.91 µM (active).
For CCC1(c2ccccc2)C(=O)NCNC1=O, the “activity, negative = inhibition” value was 4.62%.
In the case of NC12CC3CC(CC(C3)C1)C2, the “activity, negative = inhibition” value was 14.8%.
In the case of CCCCc1oc2ccccc2c1C(=O)c1cc(I)c(OCCN(CC)CC)c(I)c1, the Potency was 7.08 µM (active).
OCCN1CCN(CCCN2c3ccccc3Sc3ccc(C(F)(F)F)cc32)CC1 was tested, and the Potency was 7.08 µM (active).
Cc1cc(C(C)(C)C)cc(C)c1CC1=NCCN1 was tested, and the “activity, negative = inhibition” value was -19.2% [at 12.8 µM].
With CC(CCc1ccc(O)cc1)NCCc1ccc(O)c(O)c1 (centres undefined) the “activity, negative = inhibition” value was 8.41%.
With Clc1ccc(C(c2ccccc2Cl)C(Cl)Cl)cc1 (centres undefined) the “activity, negative = inhibition” value was -5.85%.
For COc1cc2c(c(OC)c1OC)-c1ccc(OC)c(=O)cc1[C@@H](NC(C)=O)CC2, the “activity, negative = inhibition” value was -2.1%.
For Cn1c(=O)c2[nH]cnc2n(C)c1=O, the “activity, negative = inhibition” value was 13.8%.
Cc1cn([C@H]2C[C@H](N=[N+]=[N-])[C@@H](CO)O2)c(=O)[nH]c1=O was tested, and the “activity, negative = inhibition” value was 1.43%.
In the case of CC#C[C@]1(O)CC[C@H]2[C@@H]3CCC4=CC(=O)CCC4=C3[C@@H](c3ccc(N(C)C)cc3)C[C@@]21C, the Potency was 11.2 µM (active).
With COc1ccccc1OCCNCC(O)COc1cccc2[nH]c3ccccc3c12 (centres undefined) the Potency was 10 µM (active).
In the case of CCOC(=O)Nc1ccc(NCc2ccc(F)cc2)nc1N, the Potency was 10 µM (active).
With CCOC(=O)c1ncn2c1CN(C)C(=O)c1cc(F)ccc1-2 the “activity, negative = inhibition” value was 4.73%.
For CNCCCC12CCC(c3ccccc31)c1ccccc12, the “activity, negative = inhibition” value was -27.2%.
With CN1CCC(=C2c3ccccc3C=Cc3ccccc32)CC1 the “activity, negative = inhibition” value was 5.03%.
In the case of O=C1c2c(O)ccc(O)c2C(=O)c2c(NCCNCCO)ccc(NCCNCCO)c21, the Potency was 2.24 µM (active).
For COc1ccccc1N1CCN(CC(O)COc2cccc3ccccc23)CC1 (centres undefined), the “activity, negative = inhibition” value was -0.264%.
In the case of CN1CCN2c3ccccc3Cc3ccccc3C2C1 (centres undefined), the “activity, negative = inhibition” value was 11.7%.
For CN(Cc1cnc2nc(N)nc(N)c2n1)c1ccc(C(=O)N[C@@H](CCC(=O)O)C(=O)O)cc1, the “activity, negative = inhibition” value was -21.7%.
With O=C(c1ccc(OCCN2CCCCC2)cc1)c1c(-c2ccc(O)cc2)sc2cc(O)ccc12 the Potency was 7.94 µM (active).
COc1ccccc1OCC(O)CN1CCN(CC(=O)Nc2c(C)cccc2C)CC1 (centres undefined) was tested, and the “activity, negative = inhibition” value was 6.42%.

These compounds were tested on TAB113 in the same assay as above. Details: P. falciparum in erythrocytes, SYBR Green DNA, 72 h; series mostly up to 28.7 µM; activity, negative = inhibition: at the top concentration.
Procedure, shortened: as §1
COc1ccc(CCN(C)CCCC(C#N)(c2ccc(OC)c(OC)c2)C(C)C)cc1OC (centres undefined) was tested, and the “activity, negative = inhibition” value was 19.6%.
Nc1c2c(nc3ccccc13)CCCC2 was tested, and the “activity, negative = inhibition” value was -9.83%.
With CCC1(c2ccccc2)C(=O)NCNC1=O the “activity, negative = inhibition” value was 8.31%.
O=C(Nc1ccc([N+](=O)[O-])cc1Cl)c1cc(Cl)ccc1O was tested, and the Potency was 0.708 µM (active).
NC12CC3CC(CC(C3)C1)C2 was tested, and the “activity, negative = inhibition” value was 8.18%.
CCCCc1oc2ccccc2c1C(=O)c1cc(I)c(OCCN(CC)CC)c(I)c1 was tested, and the Potency was 12.6 µM (active).
For OCCN1CCN(CCCN2c3ccccc3Sc3ccc(C(F)(F)F)cc32)CC1, the Potency was 8.91 µM (active).
With Cc1cc(C(C)(C)C)cc(C)c1CC1=NCCN1 the “activity, negative = inhibition” value was -12.7% [at 12.8 µM].
CC(CCc1ccc(O)cc1)NCCc1ccc(O)c(O)c1 (centres undefined) was tested, and the “activity, negative = inhibition” value was 9.9%.
In the case of Clc1ccc(C(c2ccccc2Cl)C(Cl)Cl)cc1 (centres undefined), the “activity, negative = inhibition” value was -8.68%.
In the case of COc1cc2c(c(OC)c1OC)-c1ccc(OC)c(=O)cc1[C@@H](NC(C)=O)CC2, the “activity, negative = inhibition” value was 1.13%.
For Cn1c(=O)c2[nH]cnc2n(C)c1=O, the “activity, negative = inhibition” value was -3.05%.
CN(C)CCOC(c1ccccc1)c1ccccc1 was tested, and the “activity, negative = inhibition” value was 25.7%.
For Cc1cn([C@H]2C[C@H](N=[N+]=[N-])[C@@H](CO)O2)c(=O)[nH]c1=O, the “activity, negative = inhibition” value was 1.26%.
In the case of CC#C[C@]1(O)CC[C@H]2[C@@H]3CCC4=CC(=O)CCC4=C3[C@@H](c3ccc(N(C)C)cc3)C[C@@]21C, the Potency was 8.91 µM (active).
For COc1ccccc1OCCNCC(O)COc1cccc2[nH]c3ccccc3c12 (centres undefined), the Potency was 10 µM (active).
With CCOC(=O)Nc1ccc(NCc2ccc(F)cc2)nc1N the Potency was 11.2 µM (active).
For CCOC(=O)c1ncn2c1CN(C)C(=O)c1cc(F)ccc1-2, the “activity, negative = inhibition” value was 6.31%.
CNCCCC12CCC(c3ccccc31)c1ccccc12 was tested, and the “activity, negative = inhibition” value was -20.2%.
CN1CCC(=C2c3ccccc3C=Cc3ccccc32)CC1 was tested, and the “activity, negative = inhibition” value was 3.8%.
O=C1c2c(O)ccc(O)c2C(=O)c2c(NCCNCCO)ccc(NCCNCCO)c21 was tested, and the Potency was 3.55 µM (active).
CN1CCN2c3ccccc3Cc3ccccc3C2C1 (centres undefined) was tested, and the “activity, negative = inhibition” value was 13.8%.
O=C(c1ccc(OCCN2CCCCC2)cc1)c1c(-c2ccc(O)cc2)sc2cc(O)ccc12 was tested, and the Potency was 5.01 µM (active).
COc1ccccc1OCC(O)CN1CCN(CC(=O)Nc2c(C)cccc2C)CC1 (centres undefined) was tested, and the “activity, negative = inhibition” value was -1.34%.

What follows are compounds tested on TAB165 in the same assay as above. Details: P. falciparum in erythrocytes, SYBR Green DNA, 72 h; series mostly up to 28.7 µM; activity, negative = inhibition: at the top concentration.
Procedure, shortened: as §1
In the case of COc1ccc(CCN(C)CCCC(C#N)(c2ccc(OC)c(OC)c2)C(C)C)cc1OC (centres undefined), the “activity, negative = inhibition” value was 6.15%.
CCC1(c2ccccc2)C(=O)NCNC1=O was tested, and the “activity, negative = inhibition” value was 8.51%.
In the case of O=C(Nc1ccc([N+](=O)[O-])cc1Cl)c1cc(Cl)ccc1O, the Potency was 0.355 µM (active).
NC12CC3CC(CC(C3)C1)C2 was tested, and the “activity, negative = inhibition” value was 10.2%.
CCCCc1oc2ccccc2c1C(=O)c1cc(I)c(OCCN(CC)CC)c(I)c1 was tested, and the Potency was 3.16 µM (active).
OCCN1CCN(CCCN2c3ccccc3Sc3ccc(C(F)(F)F)cc32)CC1 was tested, and the Potency was 12.6 µM (active).
In the case of Cc1cc(C(C)(C)C)cc(C)c1CC1=NCCN1, the “activity, negative = inhibition” value was -26.7% [at 12.8 µM].
CC(CCc1ccc(O)cc1)NCCc1ccc(O)c(O)c1 (centres undefined) was tested, and the “activity, negative = inhibition” value was 1.22%.
In the case of Clc1ccc(C(c2ccccc2Cl)C(Cl)Cl)cc1 (centres undefined), the “activity, negative = inhibition” value was -28%.
With COc1cc2c(c(OC)c1OC)-c1ccc(OC)c(=O)cc1[C@@H](NC(C)=O)CC2 the “activity, negative = inhibition” value was 0.0105%.
In the case of Cn1c(=O)c2[nH]cnc2n(C)c1=O, the “activity, negative = inhibition” value was 3.52%.
In the case of Cc1cn([C@H]2C[C@H](N=[N+]=[N-])[C@@H](CO)O2)c(=O)[nH]c1=O, the “activity, negative = inhibition” value was 6.2%.
For CC#C[C@]1(O)CC[C@H]2[C@@H]3CCC4=CC(=O)CCC4=C3[C@@H](c3ccc(N(C)C)cc3)C[C@@]21C, the Potency was 6.31 µM (active).
For CCOC(=O)Nc1ccc(NCc2ccc(F)cc2)nc1N, the Potency was 10 µM (active).
With CCOC(=O)c1ncn2c1CN(C)C(=O)c1cc(F)ccc1-2 the “activity, negative = inhibition” value was 6.31%.
With CN1CCC(=C2c3ccccc3C=Cc3ccccc32)CC1 the “activity, negative = inhibition” value was 21.5%.
With O=C1c2c(O)ccc(O)c2C(=O)c2c(NCCNCCO)ccc(NCCNCCO)c21 the Potency was 2 µM (active).
With CC1(CN2CCC(n3c(=O)[nH]c4ccccc43)CC2)OCc2ccccc2-n2cccc21 (centres undefined) the Potency was 8.91 µM (active).
In the case of CN1CCN2c3ccccc3Cc3ccccc3C2C1 (centres undefined), the “activity, negative = inhibition” value was 1.17%.
In the case of CN(Cc1cnc2nc(N)nc(N)c2n1)c1ccc(C(=O)N[C@@H](CCC(=O)O)C(=O)O)cc1, the “activity, negative = inhibition” value was -4.09%.
For O=C(c1ccc(OCCN2CCCCC2)cc1)c1c(-c2ccc(O)cc2)sc2cc(O)ccc12, the Potency was 2.82 µM (active).
With COc1ccccc1OCC(O)CN1CCN(CC(=O)Nc2c(C)cccc2C)CC1 (centres undefined) the “activity, negative = inhibition” value was 8.29%.
